We go through 59 compounds from PubChem BioAssay AID504329 (Southern Research Specialized Biocontainment Screening …, 2011).

Hit rate of the full screen: of about 340,000 compounds, about 1,000 (0.29%) were called active. Cut-off read from the data, not from the text of the source: inconclusive = inhibition above about 27% without an active follow-up result; inactive = below that. A selection follows. Entries with a potency or affinity are not part of this list.

The nature of this assay: H1N1 influenza NS1A inhibitors, functional cell based assay (AID 504329). To be noted: percent inhibition, at 12.5 µM, stronger effect = higher value.
Turning to `O=c1ccc(/C=C/c2ccccc2)nn1Cc1ccc(F)cc1`, the inhibition was 1.19% (inactive).
Then `Cn1c(C(=O)O)cc2cc(Oc3ccccc3)ccc21`, with -27.7% (inactive); and `O=C1CCC(=O)N1OCCOc1ccccc1`, with 6.54% (inactive); and `COc1ccc(/C=C/C(=O)OCC(=O)Nc2cccc(C(C)=O)c2)cc1`, with -8.13% (inactive).
Then `O=[N+]([O-])c1ccc(CSc2nc3ccccc3o2)cc1`, with 11.7% (inactive); and `O=[N+]([O-])c1ccc(Cl)cc1Sc1nc2ccccc2o1`, with 4.69% (inactive); and `CCN(Cc1cnn(C)c1)C(=O)CC1C(=O)NCCN1Cc1cccc(OC)c1OC` (centres undefined), with -0.14% (inactive).
As to `C[N+]1=C(/C=C/Nc2ccccc2Cl)C(C)(C)c2ccccc21`, the inhibition was 3.87% (inactive).
Then `C[N+]1=C(/C=C/Nc2ccccc2)C(C)(C)c2ccccc21`, with -0.67% (inactive).
The figure for `O=c1c(-c2ccccc2)c(O)cc(-c2ccncc2)n1-c1ccc(Cl)cc1` is 1.22% (inactive).
Then `COc1cccc(OC)c1C(=O)Nc1sc2c(c1C(N)=O)CCN(Cc1ccccc1)C2`, with 0.91% (inactive); and `O=[N+]([O-])c1ccc(C[n+]2cccc3c4ccccc4ccc32)cc1`, with -5.37% (inactive).
With `O=[N+]([O-])c1ccc(C[n+]2cccc3ccccc32)cc1`, the inhibition is 2.93% (inactive).
In the case of `O=C1C(NS(=O)(=O)c2cccs2)=C(N2CCN(Cc3ccccc3)CC2)C(=O)c2ccccc21`, the inhibition is 13.7% (inactive).
Then `O=C1C(NS(=O)(=O)c2cccs2)=C(N2CCOCC2)C(=O)c2ccccc21`, with 10.6% (inactive).
The figure for `CN1CCN(C2=C(NS(=O)(=O)c3cccs3)C(=O)c3ccccc3C2=O)CC1` is -3.67% (inactive).
As for `O=C1C(NS(=O)(=O)c2cccs2)=C(N2CCN(c3cccc(Cl)c3)CC2)C(=O)c2ccccc21`, the inhibition was 19.4% (inactive).
As for `CCOC(=O)N1CCN(S(=O)(=O)N2CCCC(C(=O)NCc3ccc(OC)cc3)C2)CC1` (centres undefined), the inhibition is -1.33% (inactive).
The figure for `CCOC(=O)c1cnc2c(OC)cccc2c1N1CCN(c2ccccn2)CC1` is 3.27% (inactive); for `CC(=O)OCCc1c(C)nc2nc[nH]n2c1=O` it is -2.62% (inactive).
Consider `O=C(Cc1ccc(Cl)cc1)Nc1ccccc1C(=O)Nc1ccc(C(=O)O)cc1`, for which the inhibition is 9.57% (inactive).
`O=C1CCN(S(=O)(=O)c2ccccc2)CCN1CCOCc1ccc(Cl)cc1`: the inhibition is -21.7% (inactive).
The figure for `Cc1ccc(S(=O)(=O)NC(=O)Nc2ccccc2)cc1` is -7.51% (inactive).
Turning to `Cc1ccc(S(=O)(=O)NC(=O)Nc2ccc(F)cc2)cc1`, the inhibition was -6.14% (inactive).
Turning to `O=C(CCc1nnc(Cc2ccc(-c3ccccc3)cc2)o1)NCC1CC1`, the inhibition is -11.2% (inactive).
Then `COc1ccc(CCN2CC(C(=O)Nc3ccccc3F)CC2=O)cc1OC` (centres undefined), with -13.5% (inactive); and `O=C(NCCCn1ccnc1)C(=O)NCC1OCCN1S(=O)(=O)c1ccc(F)cc1` (centres undefined), with 19.7% (inactive); and `O=C(NCCCn1ccnc1)C(=O)NCC1OCCN1S(=O)(=O)c1ccc(Cl)cc1` (centres undefined), with 13.8% (inactive).
The figure for `Cc1ccc(/C=C/C(=O)NC(C)c2ccccc2)cc1` (centres undefined) is 2.36% (inactive).
The figure for `O=C(CSCc1ccc([N+](=O)[O-])cc1)Nc1ccccc1C(=O)O` is -16.2% (inactive).
In the case of `O=[N+]([O-])c1cc(Cl)ccc1N1CCOCC1`, the inhibition was 6.25% (inactive).
Turning to `COc1cc([N+](=O)[O-])c(N2CCOCC2)c([N+](=O)[O-])c1OC`, the inhibition is 3.06% (inactive).
The figure for `Cc1cccc(OC(=O)n2c(=S)oc3cc(Cl)ccc32)c1` is 1.29% (inactive); for `CC(C)[C@H](NC(=O)C1CCN(C(=O)[C@@H]2CCCN2)CC1)C(=O)NCc1ccc(F)cc1` it is -5.22% (inactive).
The figure for `Cc1ccc(C(=O)NC(=S)/C=C2\N(C)c3ccccc3C2(C)C)cc1` is 5.06% (inactive); for `COc1ccccc1C(=O)NC(=S)/C=C1/N(C)c2ccccc2C1(C)C` it is 22.9% (inactive).
As for `O=C(COc1cccc(NC(=O)c2cccs2)c1)c1ccc(F)cc1`, the inhibition was -6.64% (inactive).
Take `Cc1onc(-c2ccccc2)c1C(=O)NC(=S)NNC(=O)c1ccc(O)cc1`: the inhibition was 22% (inactive).
Then `Cc1onc(-c2ccccc2)c1C(=O)NC(=S)NNC(=O)c1ccccc1O`, with 20.2% (inactive); and `COc1ccccc1C(=O)NNC(=S)NC(=O)c1cccs1`, with 8.16% (inactive); and `Cc1ccccc1C(=O)NNC(=S)NC(=O)c1cccs1`, with -2.01% (inactive).
As to `O=C(NC(=S)NNC(=O)c1cc2ccccc2cc1O)c1ccco1`, the inhibition was 12.9% (inactive).
Then `O=C(NNC(=O)c1ccccc1O)c1ccco1`, with -15.8% (inactive).
As for `O=C(NC(=S)NNC(=O)c1ccco1)c1ccc(F)cc1`, the inhibition is 9.62% (inactive).
The figure for `COc1ccc(C(=O)NC(=S)NNC(=O)c2ccccc2O)cc1` is 0.2% (inactive).
Then `O=C(c1ccc([N+](=O)[O-])cc1)N(c1ccccn1)c1ccccn1`, with 2.4% (inactive); and `Cc1ccc(NC(=O)c2cccc(NC(=O)/C=C/c3ccco3)c2)cc1C`, with -4.7% (inactive); and `Cc1cccc(-c2ccc3ncnc(NCc4cccs4)c3c2)c1`, with -11% (inactive).
Take `O=C(O)c1cc2ccccc2n1-c1ccccc1`: the inhibition was 16.9% (inactive).
Then `CN(C)N=C1c2cc(S(=O)(=O)N3CCOCC3)ccc2-c2ccc(S(=O)(=O)N3CCOCC3)cc21`, with 19.5% (inactive); and `O=C(CCN1C(=O)/C(=C/c2ccccc2Cl)SC1=S)Nc1cccnc1`, with -1.44% (inactive).
The figure for `O=C(CCN1C(=O)c2ccccc2S1(=O)=O)N1CCN(c2ccccc2F)CC1` is -1.99% (inactive).
The figure for `O=C(NNC(=S)NC(=O)c1ccccc1)c1cccc([N+](=O)[O-])c1` is -20.7% (inactive); for `Cc1ccccc1C(=O)NNC(=S)NC(=O)c1ccccc1` it is -4.23% (inactive).
As to `Cc1ccccc1C(=O)NNC(=S)NC(=O)c1cccnc1`, the inhibition is 2.35% (inactive).
Then `Cc1ccc(C(=O)NC(=S)NNC(=O)c2ccccc2O)cc1`, with 34.2% (inactive); and `O=C(NC(=S)NNC(=O)c1ccccc1O)c1ccc([N+](=O)[O-])cc1`, with 1.41% (inactive).
As for `O=C(NNC(=S)NC(=O)c1ccccc1)c1cccnc1`, the inhibition was 4.4% (inactive).
The figure for `Cc1ccc(-n2c(CNc3ccc(F)cc3)nnc2SCC(N)=O)cc1` is 6.65% (inactive).

One may read the inhibition as the change of the read-out against control, counted positive when it falls.
